Measured values taken from the supplement of paper PMC13380429.

Tested on: Vero E6 infected with SARS-CoV-2
Assay: inhibition of SARS-CoV-2 cytopathic effect; higher = more antiviral protection, active = above 15
Conditions: 48 h

Measured: inhibition of SARS-CoV-2 cytopathic effect

Cc1cc(N2CCCCC2)nc2ccccc12
inactive: 1 nM -1.33% | 8.33 nM 3.15% | 100 nM -0.88% | 833.33 nM 0.63% | 10000 nM 4.47%

CCCCCCCCCCCCCCCCOc1nc2ccc(C)cc2c(=O)o1 [cetilistat]
inactive: 1 nM 2.2% | 8.33 nM 1.36% | 100 nM -0.06% | 833.33 nM 0.62% | 10000 nM 0.91%

CC(C)OC(=O)C1=CN(C(=O)c2ccc(F)c(F)c2)CC(C)(C)c2c1[nH]c1ccccc21
inactive: 1 nM -2.29% | 8.33 nM -1.15% | 100 nM -3.38% | 833.33 nM -4.11% | 10000 nM -3.87%

CN(C)c1ccc2nc3ccc(=[N+](C)C)cc-3sc2c1 [methylene-blue]
inactive: 1 nM -2.26% | 8.33 nM -2.37% | 100 nM -2.19% | 833.33 nM 8.6% | 10000 nM -7.29%

CC(=O)O[C@H]1C(=O)[C@@]2(C)[C@H]([C@H](OC(=O)c3ccccc3)[C@]3(O)C[C@H](OC(=O)[C@H](O)[C@@H](NC(=O)c4ccccc4)c4ccccc4)C(C)=C1C3(C)C)[C@]1(OC(C)=O)CO[C@@H]1C[C@@H]2O [paclitaxel]
inactive: 1 nM -2.42% | 8.33 nM -0.27% | 100 nM -2.39% | 833.33 nM -4.55% | 10000 nM -2.64%

CCN1C[C@]2(COC(=O)c3ccccc3N3C(=O)C[C@H](C)C3=O)CC[C@H](OC)[C@@]34[C@@H]5C[C@H]6[C@H](OC)[C@@H]5[C@](O)(C[C@@H]6OC)[C@](O)([C@@H](OC)[C@H]23)[C@@H]14 [methyllycaconitine]
inactive: 1 nM -1.85% | 8.33 nM -0.91% | 100 nM 0.85% | 833.33 nM 0.06% | 10000 nM -1.4%

CCS(=O)(=O)N1CCC[C@@H]2CN3CCc4cc(OC)ccc4[C@@H]3C[C@@H]21
inactive: 1 nM -0.74% | 8.33 nM 1.49% | 100 nM 0.02% | 833.33 nM 5.17% | 10000 nM -0.18%

COCCc1ccc(OCC(O)CNC(C)C)cc1 (stereo not given) [metoprolol]
inactive: 1 nM 2% | 8.33 nM 1.22% | 100 nM -0.12% | 833.33 nM -0.66% | 10000 nM 1.25%

Cc1cn(-c2cc(NC(=O)c3ccc(C)c(Nc4nccc(-c5cccnc5)n4)c3)cc(C(F)(F)F)c2)cn1 [nilotinib]
inactive: 1 nM 3.96% | 8.33 nM 3.56% | 100 nM 3.11% | 833.33 nM 5.24% | 10000 nM 6.03%

CCCCCCNC(=O)n1cc(F)c(=O)[nH]c1=O [Carmofur]
inactive: 1 nM -1.95% | 8.33 nM 0.48% | 100 nM 2.25% | 833.33 nM 1.65% | 10000 nM -0.73%

Cc1cc(-c2nc(-c3ccc(OC(F)(F)F)cc3)no2)nn1Cc1ccnc(N2CCN(C3CC3)CC2)c1
inactive: 1 nM 0.33% | 8.33 nM -2.02% | 100 nM -12.6% | 833.33 nM 0.7% | 10000 nM -8.83%

C/C=C/c1cc(OC)c(OC)cc1OC [alpha-asarone]
inactive: 1 nM 0.99% | 8.33 nM 0.62% | 100 nM -3.56% | 833.33 nM -3.9% | 10000 nM -0.33%

N[C@@H](CS(=O)O)C(=O)O [L-cysteinesulfinic-acid]
inactive: 1 nM 0.48% | 8.33 nM 0.74% | 100 nM 1.16% | 833.33 nM -1.19% | 10000 nM 2.03%

CC1(C)CCC(C)(C)c2cc(C(=O)Nc3ccc(C(=O)O)cc3)ccc21
inactive: 1 nM 0.12% | 8.33 nM 2.74% | 100 nM 1.53% | 833.33 nM 1.49% | 10000 nM 3.21%

c1nc2c(NC3CCCCC3)nc(Nc3ccc(N4CCOCC4)cc3)nc2[nH]1 [reversine]
inactive: 1 nM 3.13% | 8.33 nM 6.21% | 100 nM 1.52% | 833.33 nM -0.29% | 10000 nM -7.06%

Clc1ccc(CSC(Cn2ccnc2)c2ccc(Cl)cc2Cl)cc1 (stereo not given) [sulconazole]
inactive: 1 nM -1.13% | 8.33 nM 2.09% | 100 nM 0.76% | 833.33 nM -1.38% | 10000 nM -0.46%

N#C/C(=C\c1cccn1S(=O)(=O)c1cccc([N+](=O)[O-])c1)S(=O)(=O)c1ccc(F)cc1
inactive: 1 nM -0.59% | 8.33 nM -0.34% | 100 nM -0.6% | 833.33 nM -2% | 10000 nM -0.73%

NC(=O)CN1CCCC1=O [piracetam]
inactive: 1 nM 0.23% | 8.33 nM -1.52% | 100 nM 3.28% | 833.33 nM -1.35% | 10000 nM -0.57%

N[C@@H]1CCCN(c2c(/C=C3\SC(=O)NC3=O)cccc2-c2ccccc2)C1
inactive: 1 nM 3.5% | 8.33 nM -3.14% | 100 nM -1.57% | 833.33 nM -0.89% | 10000 nM 0%

COc1ccc(CCO[C@@H]2CCCC[C@H]2N2CC[C@@H](O)C2)cc1OC [vernakalant]
inactive: 1 nM -0.46% | 8.33 nM 0.39% | 100 nM -0.75% | 833.33 nM 1.67% | 10000 nM -1.63%

CN1C(=O)OC(C)(C)C1=O [trimethadione]
inactive: 1 nM -3.89% | 8.33 nM -1.8% | 100 nM -2.46% | 833.33 nM -3.14% | 10000 nM -1.97%

COc1cc(N)cn[n+]1-c1ccccc1 [amezinium]
inactive: 1 nM -1.03% | 8.33 nM -0.58% | 100 nM 0.21% | 833.33 nM 0.15% | 10000 nM -1.56%

O=C(O)CC[C@H]1CC[C@@](c2cc(F)ccc2F)(S(=O)(=O)c2ccc(Cl)cc2)CC1
inactive: 1 nM -2.65% | 8.33 nM -0.66% | 100 nM -4.1% | 833.33 nM -7.63% | 10000 nM -8.12%
